The source made the active and inactive calls. The rule behind the calls is not given here.
Assay: Biochemical counterscreen for C difficile toxins, absence of UDPG, inhibitor dose response (AID 720650)
Settings: series mostly up to 19.5 µM

| Compound | AC50 |
| --- | --- |
| O=C(O)c1cc(NS(=O)(=O)c2ccc(NC3CCCCC3)c([N+](=O)[O-])c2)cc(C(=O)O)c1 | inactive |
| COc1ccc(C(=O)Nc2ccccc2C(=O)O)cc1Cl | > 39 µM (inactive) |
| COc1ccc(CNC(=O)C2=CC(c3ccc(OC)cc3)=NS(=O)(=O)N2C)cc1 | inactive |
| Cc1noc(/C=C/c2ccccc2F)c1S(=O)(=O)N1CCC(C(=O)N2CCN(C)CC2)CC1 | inactive |
| Cc1cccc(/C=C/c2onc(C)c2S(=O)(=O)N2CCC(C(=O)N3CCCCC3)CC2)c1 | inactive |
| O=C(NCc1cc(C(F)(F)F)cc(C(F)(F)F)c1)C1CC(c2c(Cl)cccc2Cl)=NO1 (stereo not drawn) | inactive |
| COc1ccc(S(=O)(=O)N2CCC[C@H]2C(=O)N2CCC[C@H]2C(=O)NCc2ccncc2)cc1C | inactive |
| O=C(Nc1ccncc1)c1ccc(-c2ccccc2)cc1 | inactive |
| COc1nc(C)cc(C)c1S(=O)(=O)c1ccc(Cl)cc1 | inactive |
| O=C(CSc1cccc2cccnc12)N/N=C/c1ccc(F)cc1 | inactive |
| COc1cc(/C=C/C(=O)OCC(=O)Nc2ccc(S(N)(=O)=O)cc2)ccc1O | inactive |
| Cc1ccc(C(=O)NCCn2cc(SCC(=O)Nc3cc(C)on3)c3ccccc32)cc1 | inactive |
| O=C(NNc1ccc(-c2csnn2)cc1)c1ccccc1C(F)(F)F | 0.432 µM (active) |
| COC(=O)c1ccc(OC(=O)c2ccc(OC)cc2)c(OC)c1 | inactive |
| O=c1onc(-c2ccccc2)n1Cc1ccc([N+](=O)[O-])cc1 | inactive |
| Cc1ccc(-c2nc3ccc([N+](=O)[O-])cc3[nH]2)cc1 | 7.38 µM (active) |
| COc1ccc(CC(=O)NNC(=S)NC(=O)c2cccnc2)cc1 | inactive |
| CC(OC(=O)C1=COCCO1)C(=O)c1ccc(Br)cc1 (stereo not drawn) | inactive |
| CCn1c(C)nc2cc(C(=O)N/N=C/c3ccc(OC)c(O)c3)ccc21 | inactive |

| Compound | AC50 |
| --- | --- |
| Cc1cc(N/N=C/c2ccncc2)nc2ccccc12 | inactive |
| COc1ccc(C(NC(C)=O)c2cc(Cl)c3cccnc3c2O)cc1 (stereo not drawn) | inactive |
| Oc1ccc(Cc2ccc(Cl)cc2)c(O)c1 | > 39 µM (inactive) |
| O=C1OCC/C1=C\c1ccc(O)cc1 | 9.75 µM (active) |
| CC1CCN(CCCn2c(=S)[nH]c3c(sc4ccccc43)c2=O)CC1 | > 39 µM (inactive) |
| O=C(CNS(=O)(=O)c1ccccc1)N/N=C/c1ccc(O)cc1 | 14.9 µM (active) |
| C=CCc1ccc(O)c(-c2ccc(O)c(CC=C)c2)c1 | > 39 µM (inactive) |
| CCOc1ccccc1/C=C/c1onc(C)c1S(=O)(=O)N1CCC(C(=O)N(CC)CC)CC1 | inactive |
| CCCc1cc(-c2n[nH]c(C(=O)OCC)c2-c2cscn2)c(O)cc1O | inactive |
| c1ccc(-c2nnc(OCC3CCCO3)c3ccccc23)cc1 (stereo not drawn) | inactive |
| O=C(c1cn(-c2ccccc2)nc1-c1ccncc1)n1nnc2ccccc21 | inactive |
| O=C(O)c1cc(S(=O)(=O)Nc2ccc3cn[nH]c3c2)ccc1Cl | inactive |
| CCOC(=O)[C@@H]1[C@H]2COc3ccc(Br)cc3[C@@H]2N2C(=O)N(c3cccc(F)c3)C(=O)[C@]12C | inactive |
| COc1ccc(CNC(=O)C2=CC(c3ccc(C)cc3)=NS(=O)(=O)N2C)cc1 | inactive |
| CC(=O)C(Sc1nccc(-c2cccs2)n1)C(C)=O | 9.69 µM (active) |
| CC1(C)CCC/C(=C\c2ccccc2)C1=O | inactive |
| CC(C)(C)OCC(O)CN1CCN(C(=O)c2ccccc2)CC1 (stereo not drawn) | inactive |
| O=S(=O)(c1ccccc1)N1CCN=C1SCc1ccccc1 | > 39 µM (inactive) |
| CC(C)=CCOc1c2occc2cc2ccc(=O)oc12 | > 39 µM (inactive) |

Reference: PubChem BioAssay AID720650 (Broad Institute, 2013)
